Our source for the growth inhibition and inhibition values is PubChem BioAssay.

Structures are written as SMILES. Calls of active or inactive are those of the source.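 Rule for the calls, unless noted: active = growth inhibition above 50% at the single 2 µM test dose, taken to imply half-maximal potency below 2 µM; inactive = the rest.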

The nature of one assay: antimalarial activity against Dd2 strain (AID 2302).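 Note: 0% = DMSO untreated growth and 100% = chloroquine plus artemisinin killed control.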 Conditions: P. falciparum Dd2 in RBCs, LDH growth readout, 72 h; at 2 µM; hits give high values.
As to `N#Cc1ccc2c(c1)CN(C1CCC(NC(=O)c3cc(-c4ccc(Cl)cc4)cs3)CC1)CCC2` (stereo not drawn), the growth inhibition was 99% (active).
The same measure, in the same setting: the result for `O=C(Nc1ccc(-c2nc3ccccc3[nH]2)cc1)C1CCN(Cc2ccc(F)cc2)CC1` reads 91% (active); that for `OC(CNCCCCCCNCC(O)c1ccc(Cl)c(Cl)c1)c1ccc(Cl)c(Cl)c1` (stereo not drawn), 17% (inactive); that for `S=C(NCCc1ccccc1)Nc1ccc2ncsc2c1`, 3% (inactive).
The same measure, in the same setting: to `COc1ccc2ncc(C#N)c(CCN3CCC(NCc4ccc5c(c4)OCCO5)CC3)c2c1` belongs 31% (inactive); to `CN(C)c1nc2cc(-n3cnc4cc(-c5ccc(Cl)cc5)sc4c3=O)ccc2n1CCCN1CCCC1`, 73% (active); to `CCOc1ccc(-c2nonc2NC(=O)c2ccccc2F)cc1OCC`, 100% (active).
For the compound `Nc1cccc(CNCc2cccc(-c3cccc(-c4nc5ccc(C(F)(F)F)cc5[nH]4)c3)c2)c1`, the growth inhibition is 96% (active).
Turning to `CN(C)CCOc1ccc(/C(=C(/CCCn2ccnc2)c2ccccc2)c2ccc(O)cc2)cc1`, the growth inhibition was 99% (active).
Turning to `N#Cc1ccc(NC(=NC2CCCc3ccccc32)Nc2ccc(-c3ccccc3)cc2)c(O)c1` (stereo not drawn), the growth inhibition is 98% (active).
The same measure, in the same setting: the result for `Cc1ccc(NC(=O)Nc2ccc(Cl)c(C(F)(F)F)c2)cc1-c1ccc(C(=O)Nc2ccncc2)cc1` reads 99% (active).
Turning to `COc1cc2nc(Nc3ccc(N4CCOCC4)cc3)nc(N)c2cc1OC`, the growth inhibition was 10% (inactive).
With `COc1ccc(CNC2CCN(C)CC2)cc1-c1ccc(S(=O)(=O)NCC2CCCO2)s1` (stereo not drawn), the growth inhibition is 18% (inactive).
Same read-out and setting: the result for `COc1ccc2nccc([C@@H](O)CN3CCC(NC(=O)C(=Cc4ccc(C#N)cc4)c4ccc(-c5ccccc5)cc4)CC3)c2c1` reads 84% (active); that for `Cc1ccc(C(=O)Nc2cccc(CN3CCCN(Cc4ccc(O)cc4)CC3)c2)s1`, 23% (inactive).
On to `FC(F)(F)c1ccc2nc(-c3ccc(-c4ccc(CNCCN5CCNCC5)cc4)s3)[nH]c2c1`, for which the growth inhibition is 79% (active).
On the same count and under the same terms, to `O=C(NCCN1CCOCC1)c1ccc(O)c(-c2cccc(C(F)(F)F)c2)c1` belongs 48% (inactive).
The same measure, in the same setting: the result for `CCc1nonc1NC(=O)c1oc2c(C)c(C)ccc2c1C` reads 64% (active); that for `CCc1cn2c3c(cc(C(=O)N[C@@H](Cc4ccccc4)[C@H](O)CNCc4ccc(C)cc4)cc13)N(C)S(=O)(=O)CC2`, 98% (active); that for `CCc1cccc2c(C#N)cn(CC(=O)NCCc3ccccc3)c12`, 64% (active).
Still for that read-out and setting: to `CN(C)c1ccc(CN2CCC(NC(=O)c3ccc(-c4cccc(C(F)(F)F)c4)s3)CC2)cc1` belongs 40% (inactive).
As to `CN(C)CCOc1cc(NC(=O)Nc2ccc(-c3ccncc3)c(Cl)c2)ccc1I`, the growth inhibition was 100% (active).
Still for that read-out and setting: to `FC(F)(F)c1cccc(CNCC2CCN(Cc3ccc4c(c3)OCO4)CC2)c1` belongs 19% (inactive); to `CN1c2ccccc2Sc2cc(CNCCSCCNCc3ccc4c(c3)Sc3ccccc3N4C)ccc21`, 44% (inactive).
The same measure, in the same setting: to `CCc1c(C)nc(-n2nc(C)cc2NC(=O)CCc2ccccc2)[nH]c1=O` belongs 97% (active); to `CCc1ccc(-c2cnc(N)c3cc(-c4ccnc(N)n4)ccc23)cc1`, 70% (active); to `COc1cc(SC)c(Br)cc1-c1nc2ccncc2[nH]1`, 9% (inactive).
Consider `COc1cccc(C2(c3cccc(OC)c3)N=C(N)N(CCCc3ccccc3)C2=O)c1`, for which the growth inhibition is 93% (active).
Still for that read-out and setting: to `COc1cccc(CNc2ncc(-c3ccsc3)c(-c3nccs3)n2)c1` belongs 82% (active); to `COc1cc(C(=O)Nc2cccc(-c3cn4cccc(C)c4n3)c2)cc(OC)c1OC`, 77% (active); to `Cc1cccc2[nH]c(-c3ccc(-c4cccc(CNCCN5CCNCC5)c4)cc3)nc12`, 2% (inactive).
Same read-out and setting: the result for `Cc1c(NCCCNCc2cc(Cl)cc(Cl)c2Cl)[nH]c2ccccc2c1=O` reads 86% (active); that for `CC1CCC2(CC1)N=C(N)N=C(N)N2OCc1ccc(Br)c2ccccc12` (stereo not drawn), 40% (inactive).
The same measure, in the same setting: the result for `Cc1cc(NC(=O)Nc2ccc(Cl)cc2F)c2ccccc2n1` reads 71% (active); that for `COc1ccc(NCc2cccc(-c3cccc(CNCCc4ccccc4)c3)c2)cc1`, 14% (inactive).
Regarding `CCC(=O)N(c1ccccc1)C1CCN(CCCC(NC(=O)c2cc(C(F)(F)F)cc(C(F)(F)F)c2)c2ccc(Cl)c(Cl)c2)CC1` (stereo not drawn), the growth inhibition is 57% (active).
The same measure, in the same setting: to `N#Cc1ccc(NC(=O)c2ccc(C(=O)NCCCCN3CCC(c4ccc5c(c4OCCOC4CCCCO4)CCCC5)CC3)cc2)cc1` (stereo not drawn) belongs 97% (active); to `O=c1cc(NCCCNCc2ccc(C(F)(F)F)c(F)c2)[nH]c2ccccc12`, 26% (inactive).
Same read-out and setting: the result for `CN1CCN(CCCN(Cc2ccc(-c3ccc(CNCc4ccc5c(c4)OCO5)cc3)cc2)C(=O)Nc2ccccc2)CC1` reads 77% (active).

A short description of the next assay: HepG2 cytotoxicity, primary screen, cytotoxicity control for P. falciparum antimalarial project, cell-based, ATP luminescence (AID 2303;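 active = inhibition above 50%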;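 note: 0% = DMSO wells and 100% = digitonin-killed cells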). The settings on record: HepG2 viability, 24-48 h, at 10 µM, hits give high values.
Usually inhibition stands for the change of the read-out against control, counted positive when it falls. Regarding `N#Cc1ccc2c(c1)CN(C1CCC(NC(=O)c3cc(-c4ccc(Cl)cc4)cs3)CC1)CCC2` (stereo not drawn), the inhibition is 36% (inactive).
Still for that read-out and setting: the result for `O=C(Nc1ccc(-c2nc3ccccc3[nH]2)cc1)C1CCN(Cc2ccc(F)cc2)CC1` reads 13% (inactive).
Consider `OC(CNCCCCCCNCC(O)c1ccc(Cl)c(Cl)c1)c1ccc(Cl)c(Cl)c1` (stereo not drawn), for which the inhibition is 99% (active).
For `S=C(NCCc1ccccc1)Nc1ccc2ncsc2c1`, the inhibition is -20% (inactive).
Still for that read-out and setting: the result for `COc1ccc2ncc(C#N)c(CCN3CCC(NCc4ccc5c(c4)OCCO5)CC3)c2c1` reads 12% (inactive).
Still for that read-out and setting: to `CN(C)c1nc2cc(-n3cnc4cc(-c5ccc(Cl)cc5)sc4c3=O)ccc2n1CCCN1CCCC1` belongs 99% (active).
`CCOc1ccc(-c2nonc2NC(=O)c2ccccc2F)cc1OCC`: the inhibition is -8% (inactive).
Same read-out and setting: to `Nc1cccc(CNCc2cccc(-c3cccc(-c4nc5ccc(C(F)(F)F)cc5[nH]4)c3)c2)c1` belongs 8% (inactive); to `CN(C)CCOc1ccc(/C(=C(/CCCn2ccnc2)c2ccccc2)c2ccc(O)cc2)cc1`, 13% (inactive); to `N#Cc1ccc(NC(=NC2CCCc3ccccc32)Nc2ccc(-c3ccccc3)cc2)c(O)c1` (stereo not drawn), 0% (inactive).
The same measure, in the same setting: the result for `Cc1ccc(NC(=O)Nc2ccc(Cl)c(C(F)(F)F)c2)cc1-c1ccc(C(=O)Nc2ccncc2)cc1` reads 77% (active); that for `COc1cc2nc(Nc3ccc(N4CCOCC4)cc3)nc(N)c2cc1OC`, 8% (inactive); that for `COc1ccc(CNC2CCN(C)CC2)cc1-c1ccc(S(=O)(=O)NCC2CCCO2)s1` (stereo not drawn), 18% (inactive).
As to `COc1ccc2nccc([C@@H](O)CN3CCC(NC(=O)C(=Cc4ccc(C#N)cc4)c4ccc(-c5ccccc5)cc4)CC3)c2c1`, the inhibition is 5% (inactive).
Same read-out and setting: the result for `Cc1ccc(C(=O)Nc2cccc(CN3CCCN(Cc4ccc(O)cc4)CC3)c2)s1` reads 17% (inactive); that for `FC(F)(F)c1ccc2nc(-c3ccc(-c4ccc(CNCCN5CCNCC5)cc4)s3)[nH]c2c1`, 17% (inactive).
As for `O=C(NCCN1CCOCC1)c1ccc(O)c(-c2cccc(C(F)(F)F)c2)c1`, the inhibition was -1% (inactive).
Still for that read-out and setting: the result for `CCc1nonc1NC(=O)c1oc2c(C)c(C)ccc2c1C` reads 1% (inactive); that for `CCc1cn2c3c(cc(C(=O)N[C@@H](Cc4ccccc4)[C@H](O)CNCc4ccc(C)cc4)cc13)N(C)S(=O)(=O)CC2`, -4% (inactive); that for `CCc1cccc2c(C#N)cn(CC(=O)NCCc3ccccc3)c12`, 1% (inactive).
Still for that read-out and setting: to `CN(C)c1ccc(CN2CCC(NC(=O)c3ccc(-c4cccc(C(F)(F)F)c4)s3)CC2)cc1` belongs 90% (active).
Same read-out and setting: the result for `CN(C)CCOc1cc(NC(=O)Nc2ccc(-c3ccncc3)c(Cl)c2)ccc1I` reads 43% (inactive).
For `FC(F)(F)c1cccc(CNCC2CCN(Cc3ccc4c(c3)OCO4)CC2)c1`, the inhibition is 21% (inactive).
Same read-out and setting: the result for `CN1c2ccccc2Sc2cc(CNCCSCCNCc3ccc4c(c3)Sc3ccccc3N4C)ccc21` reads 58% (active); that for `CCc1c(C)nc(-n2nc(C)cc2NC(=O)CCc2ccccc2)[nH]c1=O`, 48% (inactive).
Same read-out and setting: the result for `CCc1ccc(-c2cnc(N)c3cc(-c4ccnc(N)n4)ccc23)cc1` reads 37% (inactive); that for `COc1cc(SC)c(Br)cc1-c1nc2ccncc2[nH]1`, 5% (inactive).
The same measure, in the same setting: the result for `COc1cccc(C2(c3cccc(OC)c3)N=C(N)N(CCCc3ccccc3)C2=O)c1` reads 3% (inactive); that for `COc1cccc(CNc2ncc(-c3ccsc3)c(-c3nccs3)n2)c1`, 9% (inactive); that for `COc1cc(C(=O)Nc2cccc(-c3cn4cccc(C)c4n3)c2)cc(OC)c1OC`, -3% (inactive).
For the compound `Cc1cccc2[nH]c(-c3ccc(-c4cccc(CNCCN5CCNCC5)c4)cc3)nc12`, the inhibition was 9% (inactive).
Same read-out and setting: to `Cc1c(NCCCNCc2cc(Cl)cc(Cl)c2Cl)[nH]c2ccccc2c1=O` belongs 35% (inactive).
Same read-out and setting: the result for `CC1CCC2(CC1)N=C(N)N=C(N)N2OCc1ccc(Br)c2ccccc12` (stereo not drawn) reads 46% (inactive); that for `Cc1cc(NC(=O)Nc2ccc(Cl)cc2F)c2ccccc2n1`, 10% (inactive).
Turning to `COc1ccc(NCc2cccc(-c3cccc(CNCCc4ccccc4)c3)c2)cc1`, the inhibition was 41% (inactive).
On the same count and under the same terms, to `CCC(=O)N(c1ccccc1)C1CCN(CCCC(NC(=O)c2cc(C(F)(F)F)cc(C(F)(F)F)c2)c2ccc(Cl)c(Cl)c2)CC1` (stereo not drawn) belongs 24% (inactive).
The same measure, in the same setting: to `N#Cc1ccc(NC(=O)c2ccc(C(=O)NCCCCN3CCC(c4ccc5c(c4OCCOC4CCCCO4)CCCC5)CC3)cc2)cc1` (stereo not drawn) belongs 72% (active); to `O=c1cc(NCCCNCc2ccc(C(F)(F)F)c(F)c2)[nH]c2ccccc12`, 5% (inactive); to `CN1CCN(CCCN(Cc2ccc(-c3ccc(CNCc4ccc5c(c4)OCO5)cc3)cc2)C(=O)Nc2ccccc2)CC1`, 36% (inactive).
